TROY NFkB inh: inhibitors of TROY-dependent NF-kB signaling | inhibition, % at 10 µM | AID 1347056 | 0.98% of 360,000 active | Q293 LMP1-TROYcd NF-kB luciferase reporter, 4 h;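 active = compounds whose plate-normalised and pattern-corrected inhibition of the luciferase reporter signal at the single screening dose is 50% or more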
CF NFkB block: cystic fibrosis NF-kB activation inhibition; inhibition, % at 5 µM; 0.86% of 360,000 active; KKLEB NF-kB-GFP reporter, PAF-induced, GFP fluorescence overnight;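 active = at least 50% inhibition at 5 µM, scaled per plate between neutral and stimulator controls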;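 note: PAF is a Pseudomonas aeruginosa culture filtrate used as stimulus; plate controls were PAF-stimulated DMSO wells for no effect and unstimulated DMSO wells for full effect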
HIF-2a inh: inhibitors of HIF-2a. inhibition, % at 18.8 µM. 0.72% of 360,000 active. 786-0 RCC cells HIF-2a reporter, luciferase luminescence, overnight;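 active = inhibition of the luminescence signal of 40% or more relative to plate controls, in a single-dose primary screen at 18.75 µM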
TWEAK-Fn14 inh: inhibitors of TWEAK-Fn14 interaction signaling; inhibition, % at 10 µM; 2% of 360,000 active; TWEAK-stimulated Fn14 reporter cells, luciferase luminescence, 8 h; in the data active = inhibition above about 50%
Peg3 prom inh-1: Peg3 promoter activity inhibition | HeLa PEG-Prom luciferase reporter, luminescence, overnight | 1.7% of 360,000 active | inhibition, % at 20 µM;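 active = inhibition of at least 50% at 20 µM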
KKLEB tox: reduces viability of KKLEB cystic fibrosis airway cells | activity change (cytotoxicity), % at 5 µM | KKLEB CF airway cells viability, ATPlite luminescence, overnight; hits give low values; cells stimulated with P. aeruginosa culture filtrate | 0.36% of 360,000 active | AID 602141;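 active = corrected activity change at or below -50% at 5 µM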
Peg3 prom inh-2: Peg3 promoter inhibition confirmation; inhibition, % at 20 µM; AID 602417; 84% of 1,300 active; HeLa PEG-Prom luciferase reporter, luminescence, overnight; shares compounds with Peg3 prom inh-1;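 active = at 20 µM dose, 40% or more inhibition averaged across four replicates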
* marks the source's active call; other numbers are inactive results; . = no result shown. In the library only some 4% were active in any assay of this set; here they are far more common.

SMILES	TROY NFkB inh	CF NFkB block	HIF-2a inh	TWEAK-Fn14 inh	Peg3 prom inh-1	KKLEB tox	Peg3 prom inh-2
Cc1ccc(S(=O)(=O)N2CCN(c3ccnc4cc(Cl)ccc34)CC2)cc1C	25	19	22	10	4	-26	.
O=C(c1ccccc1)N(C(=O)c1ccccc1)c1ncnc2c1C(c1ccccc1)c1c(ccc3ccccc13)O2 (centres undefined)	10	56*	21	47	78*	-4	77*
O=C(Nc1ccc(NC(=O)C2CC2)cc1)c1ccco1	-50	-19	-167	32	-216	-2	.
COCCCN1CC(=O)N2C(c3cccc(OC)c3OC)c3[nH]c4ccccc4c3C[C@H]2C1=O (some centres undefined)	15	-25	15	-6	-2	6	.
COc1cccc(NC(=O)CCNS(=O)(=O)c2cccc3nonc23)c1	7	0	13	17	17	12	.
Brc1ccccc1OCCNCc1ccccc1	-25	4	-97	-19	-64	5	.
CC(C)C(=O)NNC(=O)c1c(O)c2ccccc2[nH]c1=O	8	-10	-1	1	11	6	.
C=CCNc1nc(C(=O)OC(C)C(=O)c2ccc(C)cc2)cs1 (centres undefined)	-44	11	-21	-28	-136	-13	.
Cc1ccc(C23CC4CC(CC(NC(=O)NCCN(C)C)(C4)C2)C3)cc1	12	11	5	14	34	-7	.
COc1ccccc1C(O)c1ncc(-c2cccc3ccccc23)[nH]1 (centres undefined)	-14	-6	0	-8	-8	-6	.
C[C@@H]1C(=O)N(c2ccccc2)[C@@H]1c1ccncc1	6	-11	4	21	-6	7	.
CC1CCC(C(C)C)C(OC(=O)CSc2nc(N)cc(=O)[nH]2)C1 (centres undefined)	3	2	6	0	17	0	.
COc1ccc(CCNC(=O)C(C)OC(=O)c2nsc(Cl)c2Cl)cc1OC (centres undefined)	4	8	15	-6	2	2	.
O=C(Nc1ccc2[nH]ncc2c1)c1ccccc1Cl	-22	21	-149	0	-191	-17	.
COC(=O)C[C@@H]1CC[C@@H](NC(=O)Nc2cc(F)ccc2F)[C@@H](CO)O1	.	.	6	.	.	.	.
O=C1C=C(c2cc(C(F)(F)F)cc(C(F)(F)F)c2)C[C@@H](c2ccc(Cl)cc2)C1	11	15	11	-3	1	4	.
Cc1ccc(F)cc1-c1cc2nc(NCCCN(C)C)n(C)c(=O)c2s1	4	3	-6	-6	70*	17	48*
COc1ccc(-c2nc3ccccc3s2)cc1O	68*	-10	40	99*	55*	-54*	37
COc1ccc(-n2cc(CNC3CCN(C)CC3)c(-c3cccc(F)c3)n2)cc1	-36	14	-3	-14	52*	-7	60*
Cc1cccc(C)c1NC(=O)CN(C)C(=O)CN1C(=O)NC(C)(C)C1=O	8	6	1	3	6	2	.
CCCCCNS(=O)(=O)c1cc2c3c(c1)CCC(=O)N3CCC2	9	-3	7	5	25	-21	.
CCCCCCCNC(=O)C1(CC2CC(c3ccccc3)=NO2)CCNCC1 (centres undefined)	-17	10	-11	-4	94*	-5	79*
O=C(CCn1cnc(-c2ccccc2)c1-c1ccccc1)N/N=C/c1ccccc1O	21	17	22	33	56*	-1	70*
C/C(=N\N=C(N)N)c1ccc(Cl)cc1Cl	12	-5	-1	5	71*	-18	73*
Cc1cc(C(=O)Nc2ccccc2N2CCOCC2)ccc1[N+](=O)[O-]	0	-4	16	-17	13	16	.
SMILES	TROY NFkB inh	CF NFkB block	HIF-2a inh	TWEAK-Fn14 inh	Peg3 prom inh-1	KKLEB tox	Peg3 prom inh-2
O=C(O)c1ccc(CN2C(=O)c3cccc4c([N+](=O)[O-])ccc(c34)C2=O)cc1	71*	15	-9	53*	103*	13	90*
Cc1cccc(Cn2nnc3c2C(=O)c2ccccc2C3=O)c1	18	62*	-26	11	40	-5	.
CCOC(=O)C1(C)CCCN1C(=O)c1ccc(C(=O)OC)cc1 (centres undefined)	8	-11	12	0	4	-9	.
Oc1cccc(Nc2c3ccccc3nc3ccccc23)c1	20	-96	40	-9	76*	-11	.
Cc1cccc(C(=O)O/N=C(\N)c2ccccn2)c1	85*	-16	32	102*	56*	-20	40*
COc1cc(/C=C2\SC(=Nc3ccccc3OC)NC2=O)ccc1O	24	51*	16	40	64*	-31	68*
Cc1ccsc1/C=N/Nc1cccc(C(=O)O)c1	-67	-24	86*	32	86*	6	74*
Cc1ccc(NC(=O)c2cc(-c3ccccc3)nn2-c2ccccc2)cc1	2	-2	10	13	-157	18	.
NC(=O)CC(NC(=O)Cc1cccc2ccccc12)c1ccc(NC2CCCCC2)c([N+](=O)[O-])c1 (centres undefined)	-6	11	-11	-20	78*	-22	14
CC(C)c1ccc(NC(=O)Nc2nc(C(C)N)cs2)cc1 (centres undefined)	27	0	4	-5	86*	0	90*
COc1cc(/C=C/c2ccc3cccc(O)c3n2)ccc1O	-58	-40	-296	-25	103*	1	57*
Cc1nc(N2CCN(c3ccccn3)CC2)c2c(C)c(C(=O)Nc3ccccc3F)sc2n1	0	47	-12	25	73*	-35	66*
CCN(CC(=O)Nc1ccc(NC(C)=O)cc1)C(=O)CCCOc1ccc(C(C)(C)C)cc1	-4	-3	-12	0	-27	0	.
Cc1cc(C)c2c(N)c3cccc(C)c3nc2n1	-50	-198	-58	-30	107*	-4	99*
COc1ccc(S(=O)(=O)Nc2cccc(S(=O)(=O)N3CCCCCC3)c2)cc1	20	0	5	5	10	-6	.
O=C(Nc1nc2cc3c(cc2s1)OCCO3)c1ccco1	82*	-1	71*	100*	66*	-37	62*

Source: PubChem BioAssay
